The structures appear in SMILES notation. Several values for one entry are separate records, joined by “and”; a condition that tells them apart may be missing. Identical values can stand only once. Results filed as inconclusive are left out. Activity calls are given as the source filed them.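 Rule for the calls, unless noted: active = z-score of at least 1.8 in each of two replicates, scored against plate mean and spread of sample wells; inactive = the rest.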

In general, remaining activity refers to the signal under treatment as a percentage of the control signal. A word on the AC50: it is the midpoint of the concentration-response curve, whichever way the signal moves.

Experiment [1] can be described thus: Wnt pathway potentiators raising nuclear beta-catenin – imaging, WNT3A-conditioned medium, mouse C2C12, NPC library, primary screen (AID 1117326; in the data active = nuclear beta-catenin stimulation mostly above about 4.2%, no sharp cut-off; inactive = mostly below about 10%). Conditions: stronger effect = higher value.
A short description of experiment [2]: stimulators of insulin release from INS-1E, primary screen, cell-based, 5 mM glucose, NPC library (AID 1117329;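 active = compound raises insulin release from rat beta cells at 5 mM glucose, no numeric limit stated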). Conditions: rat INS-1E insulin secretion, at 10 µM, stronger effect = higher value.
Experiment [3] can be described thus: growth inhibition of GSK3B-pretreated HCT116 cells – cell-based, CellTiter-Glo, 0.2 to 20 µM (AID 1117336;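 active = compounds lowering colon cancer cell viability after pretreatment blocking the GSK3B kinase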). The conditions noted are these: HCT116 viability after GSK3B inhibitor, at 20 µM, stronger effect = higher value. On the technique in general: Cellular ATP, detected with luciferase, serves as a proxy for viable cell number.
Experiment [4] can be described thus: inhibition of endothelial tube formation, primary screen, imaging, VEGF stimulated, CD31 staining, tube area, NPC library (AID 1117340;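 active = compound that reduces growth-factor-driven endothelial tube area in a mixed cell culture, no cutoff stated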). The conditions noted are these: VEGF-stimulated ADSC/ECFC co-culture, at 10 µM, stronger effect = higher value.
A short description of experiment [5]: GLP1 release stimulators, primary, NCI-H716, NPC library (AID 1117341;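 active = compound raises GLP1 secretion from the human gut endocrine cells, with no numeric limit stated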). The conditions noted are these: NCI-H716 cells, at 10 µM, stronger effect = higher value.
Experiment [6] can be described thus: HCT116 colon cancer cell growth inhibition, primary screen, CellTiter-Glo luminescence, NPC library (AID 1117342;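 active = compounds that lower survival of HCT116 colon cancer cells in the luminescence readout, no numeric limit stated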). The conditions noted are these: at 20 µM (top of the series).
A short description of experiment [7]: reduced SW480 viability measured with CellTiter-Glo, NPC library, primary (AID 1117343;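 active = compounds that lower viability of the colon cancer cells in the luminescence readout, with no numeric limit stated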). Conditions: CellTiter-Glo luminescence; at 20 µM (top of the series) unless noted.
Experiment [8] in a line: NPC library primary testing for decreased DLD-1 cell viability via CellTiter-Glo (AID 1117346;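 active = compounds that lower survival of DLD-1 colon cancer cells in the luminescence readout, no cutoff given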). The conditions noted are these: DLD-1 viability, CellTiter-Glo luminescence; at 20 µM (top of the series).
The test system of experiment [9] is Aerobactin synthetase IucA (Klebsiella pneumoniae). The experiment in a line: inhibition of K. pneumoniae IucA enzyme – biochemical, Tocris library, absorbance (AID 1345561; call rule not given here;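 note: 100% = enzyme without compound and 0% = no enzyme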). The conditions noted are these: purified IucA enzyme assay, absorbance (OD) read-out; stronger effect = lower value;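 tested at 8 µM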.
The nature of experiment [10]: viability loss with induced miR-34 in A549 – imaging, A549 dox-inducible miR-34, nuclei and caspase counts, primary screen (AID 1347080;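 active = compounds whose cell count with miR-34 switched on is under 0.7 times the count with it off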). Conditions: A549 miR-34 inducible, Hoechst nuclei count, 48 h.
A short description of experiment [11]: MELAS cybrid and Rieske KO viability enhancers – cell-based, MELAS cybrids, Rieske KO mouse fibroblasts, CellTiter-Glo, primary screen (AID 1508586;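 active = mean z-score across replicates of 1.96 or higher in either the MELAS or the Rieske mutant cell line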;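 note: z relative to plate mean and SD of compound and empty wells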). Conditions: low glucose.
A short description of experiment [12]: galactose survival enhancers in mitochondrial complex I cybrids – cell-based, galactose medium, ATP luminescence, primary screen (AID 1645843).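 Note: positive z means more ATP and so rescue of galactose-driven cybrid death.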 Conditions: complex I mutant cybrid cells, 72 h, stronger effect = higher value.
Experiment [13] can be described thus: growth inhibition of DIPG cells – cell-based, MIPE4.0 library, CellTiter-Glo luminescence, qHTS (AID 1347066; cut-off not given, nearly all actives have AC50 up to about 30 µM;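 note: cells exposed to compound for 48 hours before readout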). Conditions: SU-DIPG-VI viability, CellTiter-Glo ATP luminescence.
Experiment [14] in a line: growth inhibition of DIPG cells – cell-based, MIPE5.0 library, qHTS (AID 1347068; cut-off not given, nearly all actives have IC50 up to about 30 µM). Conditions: SU-DIPG-XXV viability. In general terms: qHTS replaces the single test concentration by a dilution series.
Experiment [15] concerns the target NAD(+) hydrolase SARM1 (Homo sapiens) (UniProt Q6SZW1). As to the kind of experiment: blocking NAD cleavage by SARM1 SAM-TIR – cell lysate, NAD-Glo luminescence (AID 1508614;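 active = compound whose remaining NAD level is above about 45 nM, limit read from the data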;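 note: higher remaining NAD means stronger inhibition of SARM1 NADase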). The conditions noted are these: SAM-TIR HEK293T lysate NADase, at 1 µM, stronger effect = higher value.
The mark [16] stands for this setting: stronger effect = lower value, cell number ratio, induced over uninduced.
Where [17] appears, read: measured here: relative caspase fold change +Dox/-Dox.
Where [18] appears, read: measured here: total cells with miR-34 induction, stronger effect = lower value.
Setting [19] is: measured here: total cells without miR-34 induction.
[20] abbreviates: MELAS cybrid survival, CellTiter-Glo 48 h, stronger effect = higher value.
[21] abbreviates: Rieske KO mouse fibroblast survival, CellTiter-Glo 72 h.

Sequence of NAD(+) hydrolase SARM1 (Homo sapiens) (Q6SZW1 whole entry, looked up): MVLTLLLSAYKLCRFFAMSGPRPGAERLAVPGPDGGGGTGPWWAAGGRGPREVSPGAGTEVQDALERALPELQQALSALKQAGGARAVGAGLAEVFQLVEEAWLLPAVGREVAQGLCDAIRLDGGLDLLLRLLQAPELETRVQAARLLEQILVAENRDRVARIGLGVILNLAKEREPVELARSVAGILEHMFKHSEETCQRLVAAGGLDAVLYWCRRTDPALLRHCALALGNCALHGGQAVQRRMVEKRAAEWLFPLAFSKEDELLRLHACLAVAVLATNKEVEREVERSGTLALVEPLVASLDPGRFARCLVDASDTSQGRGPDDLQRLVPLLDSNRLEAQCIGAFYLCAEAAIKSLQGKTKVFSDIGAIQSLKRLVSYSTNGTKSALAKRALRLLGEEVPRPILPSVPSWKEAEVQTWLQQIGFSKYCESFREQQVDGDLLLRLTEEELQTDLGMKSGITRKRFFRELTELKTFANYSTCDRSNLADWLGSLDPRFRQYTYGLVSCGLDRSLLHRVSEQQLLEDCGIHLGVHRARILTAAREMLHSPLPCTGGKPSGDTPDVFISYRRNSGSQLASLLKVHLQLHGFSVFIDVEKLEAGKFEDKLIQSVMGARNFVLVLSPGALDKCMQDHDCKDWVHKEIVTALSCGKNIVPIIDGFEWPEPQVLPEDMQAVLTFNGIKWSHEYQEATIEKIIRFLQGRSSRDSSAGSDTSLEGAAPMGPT

For the compound `Cc1ccc(=O)n(-c2ccccc2)c1`, the nuclear beta-catenin stimulation in [1] (at 10 µM) was 2.8% (inactive); in experiment [1] (stimulation, at 2 µM), 0.6%. Besides, the insulin secretion stimulation in experiment [2] is -1.2% (inactive). Moreover, the viability decrease in experiment [3] is -0.3% (inactive). In addition, the tube area decrease in experiment [4] was 13.3% (inactive). In addition, the GLP1 secretion stimulation in experiment [5] was -2% (inactive). Moreover, in [6], the inhibition of viability is -4.6% (inactive). The viability decrease (inhibition) in [7] was 39.2% (inactive); in experiment [8], 12.8% (inactive). Moreover, the remaining activity in [9] is 120% (inactive). Further, the fold change was 1.05 (inactive) and 0.91 (inactive) and 0.937 (inactive) in experiment [10] (setting [16]); 1.33 and 1.82 and 0.797 in experiment [10] (setting [17]). Also, the cell count is 11000 and 8480 and 9430 in experiment [10] (setting [18]); 10500 and 9310 and 10100 in experiment [10] (setting [19]). For the same compound, the z-score in experiment [11] (setting [20]) is -0.113 (inactive); in experiment [11] (setting [21]), -0.414; in experiment [12], 0.38 (inactive) and -0.08 (inactive).
On to `OCC(CO)N[C@H]1C[C@](O)(CO)[C@@H](O)[C@H](O)[C@H]1O`, for which the nuclear beta-catenin stimulation was 3.1% (inactive) in [1] (at 10 µM) and 5.1% in [1] (stimulation, at 2 µM). Moreover, the insulin secretion stimulation in experiment [2] is -1.5% (inactive). The viability decrease in experiment [3] is -12.8% (inactive). The tube area decrease in experiment [4] is 7.6% (inactive). In experiment [5], the GLP1 secretion stimulation was 1.9% (inactive). In addition, in experiment [6], the inhibition of viability was 5.5% (inactive). Besides, the viability decrease (inhibition) was 27.3% (inactive) in experiment [7] and 1.55% (inactive) in experiment [8]. Also, the remaining activity in [9] is 123% (inactive). Also, the values for the fold change in experiment [10] (setting [16]) and in [10] (setting [17]) were 0.876 (inactive) and 1.87, respectively. In addition, the cell count in experiment [10] (setting [18]) is 8920; in experiment [10] (setting [19]), 10200. In addition, the z-score in experiment [12] is 0.245 (inactive).
For `O=C(O)Cn1c(C(=O)Nc2nc(-c3ccccc3Cl)cs2)cc2ccccc21`, the nuclear beta-catenin stimulation was 0.7% (inactive) in experiment [1] (at 10 µM) and -0.5% in [1] (stimulation, at 2 µM). Also, in [2], the insulin secretion stimulation is 0.05% (inactive). For the same compound, the viability decrease in experiment [3] was 104% (active). Also, in experiment [4], the tube area decrease was 47.9% (active). Besides, the GLP1 secretion stimulation in [5] is 5.4% (inactive). In addition, the inhibition of viability in experiment [6] was 72.1% (active). For the same compound, the viability decrease (inhibition) in [7] was 102% (active); in experiment [8] it was 60.6% (active). Also, the remaining activity in experiment [9] was 99.8% (inactive). Moreover, the fold change is 0.989 (inactive) in experiment [10] (setting [16]) and 1.35 in [10] (setting [17]). The values for the cell count in experiment [10] (setting [18]) and in [10] (setting [19]) were 8300 and 8400, respectively. The z-score in experiment [12] was 1.2 (inactive).
As to `CC#C[C@]1(O)CC[C@H]2[C@@H]3CCC4=CC(=O)CCC4=C3[C@@H](c3ccc(N(C)C)cc3)C[C@@]21C`, the nuclear beta-catenin stimulation in experiment [1] (at 10 µM) is 9.1% (inactive); in experiment [1] (stimulation, at 2 µM), 4%. Further, the insulin secretion stimulation in experiment [2] is 1% (inactive). For the same compound, the viability decrease in experiment [3] was 94.5% (active). Besides, the tube area decrease in experiment [4] was 16.1% (inactive). Moreover, in [5], the GLP1 secretion stimulation was -3.8% (inactive). The inhibition of viability in experiment [6] is 84.3% (active). The results for the viability decrease (inhibition) in experiment [7] and in [8] were 102% (active) and 98.6% (active), respectively. Moreover, the remaining activity in experiment [9] was 115% (inactive). Moreover, the AC50 in experiment [13] is 2.96 µM (active). Moreover, the compound was called inactive in experiment [14]. Moreover, the z-score in experiment [11] (setting [20]) was 1.08 (inactive) and 0.356 (inactive); in experiment [11] (setting [21]), 0.475 and 1.05; in experiment [12], 0.48 (inactive) and -0.34 (inactive) and 0.325 (inactive). For the same compound, in experiment [15], the remaining NAD was 10 nM (inactive).
Regarding `CCC(CC)(CC(=O)Nc1cccc(/C=C/c2nc(C3CCC3)cs2)c1)C(=O)O`, the nuclear beta-catenin stimulation in experiment [1] (at 10 µM) is 0% (inactive); in [1] (stimulation, at 2 µM), 0.1%. The insulin secretion stimulation in experiment [2] is 1% (inactive). Also, the viability decrease in [3] was 96.6% (active). The tube area decrease in experiment [4] is 5.4% (inactive). In experiment [5], the GLP1 secretion stimulation is 1.7% (inactive). Also, the inhibition of viability in experiment [6] was 42.9% (inactive). In addition, the viability decrease (inhibition) in experiment [7] was 41% (inactive); in [8], 70.9% (active). The remaining activity in experiment [9] was 89.3% (inactive). The figures for the fold change in experiment [10] (setting [16]) and in experiment [10] (setting [17]) were 0.829 (inactive) and 1.27, respectively. Also, the cell count was determined as 7300 in [10] (setting [18]) and 8810 in [10] (setting [19]). In addition, the z-score in experiment [12] was 2.4 (active).

Source of the values: PubChem BioAssay.
